Assay [1] concerns the target Peroxisome proliferator-activated receptor gamma (Homo sapiens) (UniProt P37231). In words: qHTS assay for small molecule agonists of peroxisome proliferator-activated receptor gamma signaling (AID 588536; active means well fitted curve in the direction sought with a large enough effect in the signal ratio, with a control signal flat, not every such curve was filed as active; the % refers to the signal ratio;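 further: 0% = DMSO basal wells and 100% = rosiglitazone at 2 µM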). In outline:
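GeneBLAzer PPAR-gamma-UAS-bla HEK293 cells in 1% charcoal/dextran-treated FBS medium were treated 16 h at 37 C with compounds. Beta-lactamase activity was read by CCF4 ratio (460/530 nm). Response was normalized to 2 uM rosiglitazone (100%) and DMSO, then Hill-fitted for EC50 and efficacy.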

For assay [2] the target is unchanged. In words: qHTS assay for small molecule antagonists of peroxisome proliferator-activated receptor gamma signaling (AID 588537; active means well fitted inhibition curve with a large enough effect in the signal ratio, with a control signal flat, not every such curve was filed as active; the % refers to the signal ratio;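 further: reporter cells co-stimulated with 50 nM rosiglitazone agonist during compound treatment; % of control where 0% means no effect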). In outline:
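Step one: plate 3000 HEK293 UAS-bla cells per well in medium with 1% stripped serum and hold 6-6.5 h at 37 C. Step two: add compound and 50 nM agonist for 16 h. Step three: CCF4 loading, fluorescence read.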

The target in assay [3] is Vitamin D3 receptor (Homo sapiens) (UniProt P11473). The assay is described as follows: qHTS assay for small molecule antagonists of vitamin D receptor signaling (AID 588541; calls by dose curve;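 further: receptor activated by calcitriol during compound treatment; series mostly up to about 77 µM; on the % scale 0 is the no-effect control and ±100 the full control effect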). In outline: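 VDR-UAS-bla HEK293T cells in 2% charcoal-stripped FBS were stimulated with 1-alpha,25-dihydroxyvitamin D3 (3 nM final) plus compound for 16 h at 37 C. The beta-lactamase CCF4 readout was normalized to 50 nM agonist and DMSO, and Hill fits gave IC50.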

Assay [4] shares this target. The assay is described as follows: qHTS assay for small molecule agonists of vitamin D receptor signaling (AID 588543; calls by dose curve;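 further: 0% = DMSO basal and 100% = reference agonist control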). An outline of the steps:
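Agonist-mode beta-lactamase reporter: HEK293T VDR-UAS-bla cells in charcoal-stripped 2% FBS, compound series 16 h 37 C, CCF4 2 h RT. EC50 from Hill fit, scaled against DMSO and 50 nM calcitriol control.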
Background: In qHTS, concentration-response curves come from the screen itself.

The nature of assay [5]: qHTS assay for small molecule antagonists of retinoid X receptor alpha signaling (AID 588546; active means well fitted inhibition curve with a large enough effect in the signal ratio, with a control signal flat, not every such curve was filed as active; the % refers to the signal ratio;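 further: cells stimulated with 9-cis-retinoic acid as agonist; on the % scale 0 is the no-effect control and ±100 the full control effect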). As to conditions: HEK293T RXRa-UAS-bla, beta-lactamase ratio, antagonist mode; measured here: W530 green channel, cytotoxicity proxy. In outline: (§1)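 Beta-lactamase reporter inhibition, read as CCF4 fluorescence ratio (ex 405, em 460/530 nm) after 2 h at RT. HEK293T UAS-bla cells, 2500/well, were stimulated with 9-cis-RA at 500 or 100 nM final alongside test compound for 18 h at 37 C.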

For assay [6], the target named is Retinoic acid receptor RXR-alpha (Homo sapiens) (UniProt P19793). Described as above. As to conditions: HEK293T RXRa-UAS-bla, beta-lactamase ratio, antagonist mode. An outline of the steps:
as §1

A short description of assay [7]: qHTS assay for small molecule activators of the p53 signaling pathway (AID 651743; active means well fitted activation curve with a large enough effect in the signal ratio, not every such curve was filed as active; the % refers to the signal ratio; further: series mostly up to about 92 µM; % of control where 0% means no effect). As to conditions: HCT-116 p53RE-bla, beta-lactamase FRET ratio, 16 h; activation: stronger effect = higher value. An outline of the steps: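 HCT-116 p53RE-bla, 4,000 cells/well; 5 h settle; cpd/DMSO 16 h, 37 C; LiveBLAzer B/G 2 h RT; fluorescence intensity.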
The nature of assay [8]: qHTS assay for small molecule activators of the nuclear factor-kappa B (NF-kB) signaling pathway (AID 651749; active means well fitted activation curve with a large enough effect in the signal ratio; the % refers to the signal ratio; further: series mostly up to about 77 µM; % of control where 0% means no effect). As to conditions: NF-kB-bla ME-180 cells, beta-lactamase FRET ratio, 16 h; activation: stronger effect = higher value. An outline of the steps:
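Incubation lasted 16 hr at 37C in 5% CO2 after 23 nL compound addition to ME-180 NF-kB-bla cells. Activation appears as beta-lactamase-mediated FRET loss.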

The nature of assay [9]: qHTS assay for environmental chemicals that activate the Aryl hydrocarbon Receptor (AhR) signaling pathway (AID 651777). Further: nearly all actives have a fitted effect of over 15% in size. Further: potency means the concentration at half of the fitted maximal effect. On activation: % of control where 0% means no effect. As to conditions: 1A2-DRE human hepatoma cells, luciferase, 24 h; activation: stronger effect = higher value. In outline: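 Induction of CYP1A2 transcription through AhR is detected by luciferase in 1A2-DRE hepatoma cells. Compounds or DMSO act for 24 hr at 37 C before a 30 min One-Glo step at room temperature.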

A short description of assay [10]: qHTS assay for small molecule agonists of the antioxidant response element (ARE) signaling pathway measured by Nrf2-dependant transcriptional activity (AID 720636; active means well fitted curve in the direction sought with a large enough effect in the repeat runs; an effect the other way counts as inactive or inconclusive;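 further: HepG2 cells with an ARE-driven luciferase reporter; % of control where 0% means no effect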). An outline of the steps:
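We exposed ARE-luc HepG2 cells, seeded in assay medium with 1% dialyzed FBS and allowed 6 hr to adhere, to test compounds overnight (16 hr, 37 C) before measuring luciferase with ONE-Glo.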

Assay [11] can be described thus: qHTS assay for small molecule agonists of the antioxidant response element (ARE) signaling pathway measured by Nrf2-dependant transcriptional activity - cell viability counter screen (AID 720653; active means well fitted curve in the direction sought with a large enough effect in the repeat runs; an effect the other way counts as inactive or inconclusive; further: on the % scale 0 is the no-effect control and ±100 the full control effect). As to conditions: ARE-bla HepG2 viability, CellTiter-Glo ATP luminescence, 16 h; max response: stronger effect = lower value. An outline of the steps:
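ARE-bla HepG2 cells treated with compounds for 16 h at 37C; this counter screen measures viability as intracellular ATP by CellTiter-Glo luminescence after 30 min at room temperature.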

A short description of assay [12]: qHTS assay for cell viability of HEK293 cells (AID 743288). Further: on the % scale 0 is the no-effect control and ±100 the full control effect; nearly all actives have a fitted effect of over 50% in size. As to conditions: ATP luminescence (CellTiter-Glo), 18 h; max response: stronger effect = lower value. An outline of the steps: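 Total intracellular ATP, measured with a luciferase-coupled reagent, indicates the number of viable HEK293 cells. Exposure to test chemicals lasts 18 h at 37 C in 1,536-well format at 2,000 cells/well.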

In assay [13] the target is Nuclear receptor subfamily 1 group I member 2 (Rattus norvegicus) (UniProt Q9R1A7). In words: qHTS assay for small molecule activators of the rat pregnane X receptor (rPXR) signaling pathway (AID 651751; call rule not given here; further: 0% is about no effect). The note with it: rPXR reporter cells, luciferase (One-Glo), 24 h.
The nature of assay [14]: qHTS assay for small molecule activators of the human pregnane X receptor (PXR) signaling pathway (AID 720659; call rule not given here; further: 0% is about no effect).
Assay [15] in a line: qHTS assay for small molecule antagonists of peroxisome proliferator-activated receptor delta signaling (AID 588535).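 Further: cells co-treated with a PPAR-delta agonist as stimulator during compound exposure.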 The note with it: HEK293T PPARd-UAS-bla, beta-lactamase FRET ratio, 18 h; 460 nm channel. In outline:
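Cells were seeded at 4000 per well in assay medium containing 2% charcoal/dextran FBS and held 5 hrs at 37 C. Compounds were then added for 18 hrs. CCF4 substrate was applied for 2 hrs at room temperature before fluorescence reading.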

The nature of assay [16]: qHTS assay for cell viability of the p53RE-bla HCT-116 cell line (AID 743292). Further: on the % scale 0 is the no-effect control and ±100 the full control effect; nearly all actives have a fitted effect of over 55% in size. An outline of the steps: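 In this qHTS counter-screen, metabolically competent p53RE-bla HCT-116 cells were counted via their ATP content. Compounds were applied for 16 h at 37 C and luciferase-coupled luminescence was measured.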
Assay [17] is described as follows: qHTS assay for small molecule agonists of retinoid X receptor alpha signaling (AID 588544; calls by dose curve;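 on activation: 0% = DMSO basal wells and 100% = reference agonist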). The note with it: HEK293T RXRa-UAS-bla, beta-lactamase reporter, 18 h; 530 nm emission.
Assay [18] concerns the target Retinoic acid receptor RXR-alpha (Homo sapiens) (UniProt P19793). The description is as above.
For assay [19], the target named is Thyroid hormone receptor beta (Homo sapiens) (UniProt P10828). In words: qHTS assay for small molecule agonists of thyroid hormone receptor beta signaling (AID 588545; calls by dose curve;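 further: 0% = DMSO only and 100% = 10 nM T3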). An outline of the steps: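 Stimulation of a TR-driven beta-lactamase reporter was quantified in GripTite HEK 293 cells. Compound series ran for 18 hrs; curves were normalized to T3 and DMSO controls and fitted to yield EC50.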

Assay [20] addresses Peroxisome proliferator-activated receptor alpha (Homo sapiens) (UniProt Q07869). In words: qHTS assay for small molecule agonists of the peroxisome proliferator-activated receptor alpha (PPARalpha) signaling pathway (AID 651778). Further: % of control where 0% means no effect. As to conditions: PathHunter PPARalpha complementation, chemiluminescence, 6 h; max response: stronger effect = higher value. In outline:
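Enzyme-fragment complementation assay in which ligand-bound PPARalpha translocates and forms an active enzyme that generates chemiluminescence. Cells were plated overnight, exposed to compound for 6 hr at 37 C, and then given detection reagent for 60 min at room temperature.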

The results in this text go back to PubChem BioAssay (NCATS).

Results filed as inconclusive are left out. Active and inactive are the calls of the source. Unless noted, the call rests on the fitted dose curve; in most records, active means well fitted curve in the direction sought with a large enough effect; inconclusive means small, poorly fitted or top-dose-only effect, or another doubt; inactive means no such curve, though single readings can be large; an effect the other way counts as inactive or inconclusive.

Sequence of Thyroid hormone receptor beta (Homo sapiens) (P10828 whole entry, looked up): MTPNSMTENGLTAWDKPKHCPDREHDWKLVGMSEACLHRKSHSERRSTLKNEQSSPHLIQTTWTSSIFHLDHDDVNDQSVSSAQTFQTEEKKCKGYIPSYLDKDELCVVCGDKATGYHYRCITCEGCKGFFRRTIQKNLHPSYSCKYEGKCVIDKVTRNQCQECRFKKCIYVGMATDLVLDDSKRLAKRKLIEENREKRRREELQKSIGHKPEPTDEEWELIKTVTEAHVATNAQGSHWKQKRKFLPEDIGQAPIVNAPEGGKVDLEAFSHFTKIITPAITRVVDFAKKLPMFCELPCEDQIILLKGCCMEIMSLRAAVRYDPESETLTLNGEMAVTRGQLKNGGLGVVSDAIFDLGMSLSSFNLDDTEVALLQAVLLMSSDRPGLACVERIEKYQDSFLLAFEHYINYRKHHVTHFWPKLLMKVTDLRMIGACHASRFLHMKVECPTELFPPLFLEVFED
Sequence of Peroxisome proliferator-activated receptor alpha (Homo sapiens) (Q07869 whole entry, looked up, the tested form may be a part): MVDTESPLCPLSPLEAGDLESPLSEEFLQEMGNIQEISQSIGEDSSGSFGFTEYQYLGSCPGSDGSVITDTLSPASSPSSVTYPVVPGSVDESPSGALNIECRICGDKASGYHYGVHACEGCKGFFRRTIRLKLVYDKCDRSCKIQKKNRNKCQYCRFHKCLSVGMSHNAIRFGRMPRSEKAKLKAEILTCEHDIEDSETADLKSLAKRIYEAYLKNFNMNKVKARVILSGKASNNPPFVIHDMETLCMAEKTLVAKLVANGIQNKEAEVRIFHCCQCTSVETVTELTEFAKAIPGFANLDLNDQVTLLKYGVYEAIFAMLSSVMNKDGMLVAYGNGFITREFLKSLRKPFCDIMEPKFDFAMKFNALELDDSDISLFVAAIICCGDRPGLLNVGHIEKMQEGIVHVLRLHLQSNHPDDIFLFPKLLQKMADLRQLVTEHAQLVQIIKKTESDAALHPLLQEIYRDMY
Sequence of Peroxisome proliferator-activated receptor gamma (Homo sapiens) (P37231 whole entry, looked up): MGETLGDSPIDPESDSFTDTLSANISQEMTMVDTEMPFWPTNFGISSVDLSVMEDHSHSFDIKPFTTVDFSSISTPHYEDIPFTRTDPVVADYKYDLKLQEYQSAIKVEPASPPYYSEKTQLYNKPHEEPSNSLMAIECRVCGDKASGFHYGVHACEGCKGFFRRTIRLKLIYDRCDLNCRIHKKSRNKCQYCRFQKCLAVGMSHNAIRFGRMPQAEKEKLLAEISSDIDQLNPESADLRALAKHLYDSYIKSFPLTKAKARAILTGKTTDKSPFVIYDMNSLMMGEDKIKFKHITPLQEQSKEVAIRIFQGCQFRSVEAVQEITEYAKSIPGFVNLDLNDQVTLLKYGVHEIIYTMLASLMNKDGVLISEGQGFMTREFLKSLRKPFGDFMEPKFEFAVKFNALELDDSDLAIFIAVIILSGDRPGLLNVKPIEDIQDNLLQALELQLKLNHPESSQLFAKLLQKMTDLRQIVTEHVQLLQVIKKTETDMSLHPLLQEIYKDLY
Sequence of Retinoic acid receptor RXR-alpha (Homo sapiens) (P19793 whole entry, looked up): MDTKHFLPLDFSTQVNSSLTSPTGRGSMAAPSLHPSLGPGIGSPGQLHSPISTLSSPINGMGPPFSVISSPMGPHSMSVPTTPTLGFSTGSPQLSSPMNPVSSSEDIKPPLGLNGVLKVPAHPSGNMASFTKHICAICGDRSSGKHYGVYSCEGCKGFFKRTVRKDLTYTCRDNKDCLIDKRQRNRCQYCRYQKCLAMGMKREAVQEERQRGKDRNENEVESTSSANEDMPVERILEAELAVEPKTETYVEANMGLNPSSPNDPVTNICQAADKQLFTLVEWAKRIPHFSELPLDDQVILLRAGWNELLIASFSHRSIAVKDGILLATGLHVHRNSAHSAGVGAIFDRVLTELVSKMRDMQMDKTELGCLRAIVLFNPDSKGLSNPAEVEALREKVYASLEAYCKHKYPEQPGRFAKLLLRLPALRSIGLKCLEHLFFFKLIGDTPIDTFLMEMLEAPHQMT
Sequence of Vitamin D3 receptor (Homo sapiens) (P11473 whole entry, looked up): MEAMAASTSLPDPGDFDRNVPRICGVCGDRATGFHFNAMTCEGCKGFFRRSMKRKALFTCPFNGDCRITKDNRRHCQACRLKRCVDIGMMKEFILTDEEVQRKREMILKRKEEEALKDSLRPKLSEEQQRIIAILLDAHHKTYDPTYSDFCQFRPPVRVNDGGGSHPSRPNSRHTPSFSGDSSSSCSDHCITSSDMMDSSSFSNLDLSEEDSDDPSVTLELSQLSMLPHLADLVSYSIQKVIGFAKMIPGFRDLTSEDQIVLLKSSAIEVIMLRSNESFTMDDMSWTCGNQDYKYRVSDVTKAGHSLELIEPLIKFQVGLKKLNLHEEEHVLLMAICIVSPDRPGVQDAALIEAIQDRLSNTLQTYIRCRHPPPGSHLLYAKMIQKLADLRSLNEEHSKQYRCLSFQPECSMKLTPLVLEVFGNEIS
Sequence of Nuclear receptor subfamily 1 group I member 2 (Rattus norvegicus) (Q9R1A7 whole entry, looked up): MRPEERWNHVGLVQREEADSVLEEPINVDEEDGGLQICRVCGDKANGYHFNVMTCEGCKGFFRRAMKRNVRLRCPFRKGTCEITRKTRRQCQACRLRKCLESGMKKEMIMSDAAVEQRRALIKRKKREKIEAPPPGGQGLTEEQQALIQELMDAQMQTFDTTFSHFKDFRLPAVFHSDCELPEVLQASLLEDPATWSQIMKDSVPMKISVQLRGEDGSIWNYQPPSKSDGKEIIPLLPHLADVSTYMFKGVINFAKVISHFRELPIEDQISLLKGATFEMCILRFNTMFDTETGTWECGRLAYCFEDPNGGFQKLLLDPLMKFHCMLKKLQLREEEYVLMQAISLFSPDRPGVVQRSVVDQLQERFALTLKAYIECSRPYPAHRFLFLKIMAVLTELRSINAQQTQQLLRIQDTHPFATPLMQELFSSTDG

Regarding `CCCOC(=O)c1ccc(C(=O)OCCC)nc1`, the outcome in assay [1], in [4] and in assay [14] was inactive. Further, the Potency result in assay [2], in assay [3] and in assay [10] was “inactive” in each case. Further, the max response in assay [5] was 6.56%; in assay [6], -17.9% (inactive); in assay [11], 22.4% (inactive); in assay [12] it was -23.4% (inactive); in assay [13] it was -3.51% (inactive). Moreover, the activation in [7] was -3.13% (inactive); in [8], 1.57% (inactive); in assay [9] it was -2.64% (inactive).

As to `COc1ccccc1NC(=O)CC(C)=O`, the max response in assay [15] is 49.4%; in assay [5], 7.64%; in [11] it was 2.57% (inactive); in assay [12], -19.2% (inactive); in assay [13], 5.67% (inactive). Also, the compound was classed as inactive in assay [1] and in [4]. The Potency result in assay [3], in assay [10] and in [16] was “inactive” throughout. For the same compound, the activation is -7.86% (inactive) in assay [7], -0.04% (inactive) in [8] and 6.41% (inactive) in assay [9].

Take `Cc1ccc(N=Nc2c(O)ccc3ccccc23)c([N+](=O)[O-])c1`: the max response is 39.9% in assay [15]; -14.3% in assay [17]; -4.75% in [5]; -0.783% (inactive) in [6]; 0.597% (inactive) in assay [20]; -11.8% (inactive) in assay [11]. Moreover, the results for the max response in assay [12] and in assay [13] were -2.16% (inactive) and 5.08% (inactive), respectively. In addition, the Potency entry in [3], in [18], in [19] and in assay [16] was “inactive” each time. In addition, the compound was classed as inactive in assay [4]. Also, the activation in assay [7] was -4.13% (inactive); in assay [8], -0.237% (inactive). In addition, the Potency in assay [9] is 17.8 µM (active).

Turning to `C[Si](C)(C)N[Si](C)(C)C`, the compound was classed as inactive in [1] and in assay [4]. Also, the Potency entry in assay [2], in assay [3], in [19], in [10] and in assay [16] was “inactive” each time. In addition, the max response is -0.733% in assay [17]; -10.7% in assay [5]; 1.24% (inactive) in [6]; -0.0059% (inactive) in [20]; 1.14% (inactive) in assay [11]; -5.89% (inactive) in [12]. The activation in assay [7] was 1.4% (inactive); in assay [9], 1.22% (inactive).

Take `Nc1nc(N)nc(-c2ccccc2)n1`: the max response in [15] is 20.7%; in assay [17], -9.5%; in assay [5], -13.3%; in assay [6], -4.65% (inactive); in [20] it was 0.149% (inactive); in assay [11] it was -8.33% (inactive). Also, the max response in [12] is -4.29% (inactive); in assay [13], 2.49% (inactive). Moreover, the result in assay [1] and in [14] was inactive. For the same compound, the Potency result in [18], in assay [19] and in assay [16] was “inactive” throughout. Moreover, the results for the activation in assay [8] and in [9] were 0.267% (inactive) and 5.62% (inactive), respectively.

For the compound `CCCCCCCCCCCC(=O)N(C)CC(=O)O`, the max response in assay [17] was 21.8%; in assay [5], 7.91%; in assay [6], 6.82% (inactive); in assay [11], 19.7% (inactive); in assay [12], -6.6% (inactive); in assay [13] it was -2.95% (inactive). Besides, the Potency result in assay [18], in assay [19] and in assay [16] was “inactive” in each case. In assay [9], the activation was 0.0412% (inactive). Also, the call in [14] was inactive.

Take `CC1(C)CC(N)CC(C)(CN)C1` (stereo not drawn): the max response in assay [15] is -18%; in assay [17], -8.73%; in assay [5] it was -12.5%; in assay [6], 4.46% (inactive); in assay [20] it was -3.48% (inactive); in assay [11], -2.66% (inactive). In addition, the max response is -2.22% (inactive) in assay [12] and -2.15% (inactive) in assay [13]. Also, the outcome in assay [1] and in [14] was inactive. For the same compound, the Potency entry in [19] and in [16] was “inactive” each time. The activation in assay [7] was -1.29% (inactive); in assay [8] it was -0.653% (inactive).
